Rows were chosen to be rich in hits. Some 1.2% of all compounds tested hit in one or more screens of this group.
GC-A act – GC-A stimulated cGMP production enhancers – HEK293 GC-A cells, cGMP TR-FRET, EC30 ANP, primary screen; Atrial natriuretic peptide receptor 1 (Homo sapiens), P16066; 0% at EC30 ANP, 100% saturating ANP; activation, % at 10 µM; 0.14% of 370,000 active; AID 1671463, 2021; in the data active = activation above about 40%
GC-B act – human GC-B receptor activators, primary screen, HEK293 GC-B cells, cGMP TR-FRET, EC30 CNP; 0.11% of 370,000 active; activation, % at 10 µM; 0% at EC30 CNP, 100% saturating CNP; AID 1920062, 2024;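 active = activation at 10 µM reaching about 35% in either raw or pattern-adjusted values, limit read from the data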
TLR4 MyD88 comp – inhibitors of TLR4-MyD88 association in cells, primary screen, cell-based, HeLa CL3-4, BLA complementation, FRET ratio. Toll-like receptor 4 (Homo sapiens) + Myeloid differentiation primary response protein …. HeLa CL3-4 TLR4/MyD88 BLA complementation. inhibition, % at 8.4 µM. 0.18% of 200,000 active. AID 861, 2007; in the data active = inhibition above about 25%;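 note: 0% = vehicle and 100% = reference inhibitor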
NOD2 RIPK2 PPI – NOD2-RIPK2 binding disruptors in cells, primary screen, fluorescence, CHO cells, BLA complementation | AID 624267, 2012 | CCF4 ratio | 0.38% of 360,000 active | inhibition, % at 4.98 µM; in the data active = inhibition above about 21%;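 note: 0% = vehicle only and 100% = reference blocker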
Neddylation inh – inhibitors of cullin neddylation, primary screen, biochemical, TR-FRET, uHTS, NAE and Ubc12 | NEDD8-conjugating enzyme Ubc12 (Homo sapiens) + NEDD8-activating enzyme E1 regulatory … | inhibition, % at 25 µM | 0.58% of 360,000 active | AID 651699, 2012; in the data active = inhibition above about 36%
TLR9-MyD88 inh – inhibitors of TLR9-MyD88 association in cells, primary screen, cell-based, CHO, BLA complementation, fluorescence; inhibition, % at 4.98 µM; 0.21% of 340,000 active; CCF4 FRET ratio;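 active = inhibition above the mean over all tested compounds plus 3 SD, cut at about 21% in these data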;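 note: 0% = DMSO only wells and 100% = clavulanate BLA inhibitor control wells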
TLR4 MyD88 cnf – TLR4-MyD88 association inhibitors, retest, confirmation, cell-based, HeLa CL3-4, BLA complementation, FRET ratio | shares compounds with TLR4 MyD88 comp | CCF4 FRET ratio | inhibition, % at 8.4 µM | 50% of 350 active | AID 941, 2007;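 active = mean inhibition across three repeat runs above about 25% carried over from the earlier screen, limit read from the data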;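 note: plate controls were DMSO only for no effect and clavulanic acid blocking BLA at full dose for full effect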
BLA inhibitor ct – inhibits beta-lactamase activity, counter-screen to TLR4-MyD88 binding inhibitors. AID 1237. HeLa BLA reporter, CCF4 FRET ratio. shares compounds with TLR4 MyD88 comp. 63% of 350 active. inhibition, % at 8.4 µM;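 active = mean inhibition over three repeats above about 26% taken from the earlier screen, limit read from the data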;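 note: HeLa cells stably expressing beta-lactamase reporter as counterscreen for TLR4-MyD88 inhibitors; 0% = DMSO and 100% = clavulanic acid full inhibition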
TLR9-MyD88 cf – TLR9-MyD88 association inhibitors, retest, confirmation, cell-based, CHO, BLA complementation, fluorescence, triplicate. shares compounds with TLR9-MyD88 inh. CCF4 FRET ratio. inhibition, % at 4.98 µM. 51% of 680 active. AID 540250, 2011;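 active = mean inhibition across three repeats above about 21% taken from the earlier screen, limit read from the data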;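 note: blue over green emission ratio reports constitutive TLR9 MyD88 association via BLA complementation; 0% = DMSO vehicle wells and 100% = clavulanate BLA inhibitor wells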
BLA counter-1 – beta-lactamase reporter inhibitors in CHO cells, artefact control for TLR9-MyD88 binding inhibitor project, cell-based, fluorescence. AID 540251, 2011. CHO-BLA cells, CCF4 FRET ratio, BLA reporter. 7% of 680 active. shares compounds with TLR9-MyD88 inh. inhibition, % at 4.98 µM;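 active = mean inhibition above a 50% cutoff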;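 note: counterscreen of TLR9-MyD88 hits on CMV-driven BLA in CHO-K1 cells; 0% = DMSO alone and 100% = clavulanate blocking BLA; higher means less blue over green ratio so more BLA blockade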
TLR9 CHO cytotox – CHO cell viability loss – luminescence, single concentration, cytotoxicity control for TLR9-MyD88 binding inhibitor project. shares compounds with TLR9-MyD88 inh. TLR9-MyD88 CHO cells cytotoxicity. inhibition, % at 4.98 µM. 39% of 680 active; in the data active = inhibition above about 11%
NOD2 RIPK2 conf – NOD2-RIPK2 binding disruptors, retest, confirmation, fluorescence, CHO cells, BLA complementation, triplicate. inhibition, % at 4.98 µM. shares compounds with NOD2 RIPK2 PPI. 70% of 1,200 active. CCF4 FRET;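 active = mean inhibition across replicates above a set limit taken from the earlier primary screen, cut at about 21% in these data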;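 note: 0% = DMSO-only wells and the high end = clavulanate BLA-blocked wells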
BLA counter-2 – NOD2-RIPK2 counterscreen BLA reporter activity; 57% of 1,200 active; CHO BLA reporter, CCF4 FRET ratio; inhibition, % at 4.98 µM; shares compounds with NOD2 RIPK2 PPI;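 active = mean inhibition above the low-control mean inhibition plus three low-control SD, cut at about 11% in these data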;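 note: 0% = DMSO only wells and 100% = clavulanate high control wells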
An asterisk follows results filed as active; · = no result shown.

SMILES	GC-A act	GC-B act	TLR4 MyD88 comp	NOD2 RIPK2 PPI	Neddylation inh	TLR9-MyD88 inh	TLR4 MyD88 cnf	BLA inhibitor ct	TLR9-MyD88 cf	BLA counter-1	TLR9 CHO cytotox	NOD2 RIPK2 conf	BLA counter-2
O=C(C(=O)N1CCN(C(=O)c2cccs2)CC1)c1cccc(C(F)(F)F)c1	-2	4	·	·	·	·	·	·	·	·	·	·	·
Cc1ccc(NC2=Nc3ccccc3N3C2=Nc2c(c(C)nn2-c2ccccc2)C3c2ccc(O)c(O)c2)cc1 (configuration not stated)	5	-7	51*	66*	·	66*	53*	84*	59*	66*	4	74*	81*
N#C/C(=C/c1ccc(-c2ccc(S(N)(=O)=O)cc2)o1)c1nc2ccccc2s1	1	2	46*	39*	-30	47*	46*	75*	46*	41	24*	71*	71*
CCCNC(=O)c1oc2ccc3c(c2c1C)C(=O)CC(C)(C)O3	6	6	8	-3	·	-4	·	·	·	·	·	·	·
O=c1oc2cc(O)ccc2cc1-c1nc2c(s1)CCc1ccccc1-2	18	7	52*	44*	-83	47*	69*	99*	67*	79*	2	72*	85*
Nc1nc2c(s1)CCc1ccccc1-2	0	-5	·	2	0	3	·	·	·	·	·	·	·
COc1ccc(CCNC(=O)C2=CC=CN3CCS(=O)(=O)N=C23)cc1	-1	-3	·	9	23	-4	·	·	·	·	·	·	·
Cc1cc(NC(=O)c2ccc([N+](=O)[O-])cc2)no1	-2	2	·	-3	-30	-12	·	·	·	·	·	·	·
CCCCNC(=O)CN1C(=O)c2cccc(N)c2C1=O	8	-2	38*	45*	·	38*	27*	48*	17	20	-2	45*	48*
Cc1n[nH]c(C)c1N1C(=O)c2cccc3c(Br)ccc(c23)C1=O	-2	-15	73*	57*	-28	48*	45*	79*	22*	26	4	71*	59*
CCOC(=O)[C@]12CCCCC/C=C\1N(CCc1ccc(Cl)cc1)C(=O)[C@H]2CC(=O)N1CCSCC1	-8	1	·	·	·	·	·	·	·	·	·	·	·
C[C@H]1C(c2ccccc2F)O[C@]2(C[C@H](O)c3c(ccc4ccccc34)O2)C[C@@H]1O (some centres not stated)	-17	-6	·	·	·	·	·	·	·	·	·	·	·
COC(=O)c1cc(/C=C/c2ccccc2)[nH]n1	-5	-3	·	-7	-3	0	·	·	·	·	·	·	·
COC(=O)C1CCN(C(=O)C2CC(=O)N(c3ccc(OC)cc3)C2c2ccc(OC)cc2)CC1 (configuration not stated)	-2	-9	·	·	·	·	·	·	·	·	·	·	·
C/C(=N\Nc1ccc([N+](=O)[O-])cc1)c1cc2ccccc2o1	1	-13	60*	57*	-22	58*	54*	87*	44*	46	2	67*	72*
O=C(Nc1ccon1)c1csc2ccccc12	1	-1	-1	-15	-16	2	·	·	·	·	·	·	·
CC(C)(C)NC(=O)C(c1ccccc1F)n1c(=O)c(-c2ccco2)nc2ccccc21 (configuration not stated)	-6	-13	·	-13	·	·	·	·	·	·	·	·	·
COc1ccccc1Cc1c(-c2ccccc2)nc2ccc(C)cn12	-4	2	·	·	·	·	·	·	·	·	·	·	·
O=C1c2cccc3c(N4CCCCC4)ccc(c23)C(=O)N1c1ccccc1O	9	5	28*	52*	-51	49*	26*	39*	32*	31	7	60*	66*
CC(=O)C1=NN(c2ccccc2)C(c2ccc3c(c2)OCO3)N1c1ccccc1 (configuration not stated)	-2	0	28*	21*	·	20	17	36*	·	·	·	39*	49*
O=c1oc2ccccc2cc1-c1nc2c(s1)CCc1ccccc1-2	17	1	31*	40*	·	49*	47*	81*	51*	58*	-2	69*	79*
COCCN1C(=O)[C@H]2C[C@@]13O[C@H](C1CCCCC1)N=C3CC1c3ccccc3C[C@@]12C (some centres not stated)	-4	1	·	·	·	·	·	·	·	·	·	·	·
CNC(=O)COC(=O)c1ccccc1C(=O)c1ccc(Cl)c([N+](=O)[O-])c1	-35	-14	32*	24*	-25	25*	22	5	23*	19	8	53*	7
O=C(Nc1nc2ncccn2c1-c1ccc(F)c(F)c1)c1ccccc1	-2	4	·	·	·	·	·	·	·	·	·	·	·
N#Cc1sc2nc(-c3cccs3)cc(-c3ccc(Cl)cc3)c2c1N	15	-8	44*	24*	7	30*	47*	75*	46*	45	3	64*	66*
O=C(Cn1ncc(Cl)c(Cl)c1=O)c1ccc(Cl)cc1	70*	22	29*	34*	-406	32*	22	8	18	13	72*	39*	6

Bioassay records as filed in PubChem BioAssay.
